For assay [1], the target named is T1, Aspartate--tRNA(Asp/Asn) ligase (Mycobacterium tuberculosis (strain ATCC 25618 / H37Rv)) (UniProt P9WFW3). Further: in the data most compounds retested in dose-response had high values.
T1 sequence (whole entry): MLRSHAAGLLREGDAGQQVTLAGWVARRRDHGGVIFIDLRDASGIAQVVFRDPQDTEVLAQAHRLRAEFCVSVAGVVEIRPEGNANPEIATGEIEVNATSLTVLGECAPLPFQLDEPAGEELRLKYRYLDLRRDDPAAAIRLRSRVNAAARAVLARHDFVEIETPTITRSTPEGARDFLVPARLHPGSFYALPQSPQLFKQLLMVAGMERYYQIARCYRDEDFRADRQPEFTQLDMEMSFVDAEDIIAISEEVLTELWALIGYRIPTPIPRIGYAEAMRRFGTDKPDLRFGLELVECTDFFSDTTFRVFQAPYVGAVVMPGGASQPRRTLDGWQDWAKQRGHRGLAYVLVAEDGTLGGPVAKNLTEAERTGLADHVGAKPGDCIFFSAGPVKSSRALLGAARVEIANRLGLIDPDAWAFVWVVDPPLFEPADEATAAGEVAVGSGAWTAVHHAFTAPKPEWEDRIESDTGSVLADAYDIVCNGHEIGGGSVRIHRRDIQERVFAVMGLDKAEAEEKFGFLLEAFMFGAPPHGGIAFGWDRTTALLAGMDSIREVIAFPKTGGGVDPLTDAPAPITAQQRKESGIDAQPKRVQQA
Description: Assay for Asp RNA synthetase-1 from Mycobacterium tuberculosis. Format: functional. On the set-up: scale not given: direction of the effect not stated beside the values. Particulars: 30 µM.

Assay [2] addresses Shiga toxin 2 (Escherichia coli O157:H7) (UniProt P09385+P09386). Description: E. coli 0.157:H7 Shiga Toxin SOP - stx2 screening assay. Format: functional. Particulars: 30 µM. On the set-up: scale not given: direction of the effect not stated beside the values.

These results are taken from ChEMBL document CHEMBL3988442, “University of Dundee, Small-Polar-MMV Screening Library” (2021).

Each structure is given as a SMILES string.

As to `N#CCCCS(=O)(=O)N1CCCC1CC(=O)c1cccs1` (configuration not stated), the Percent Effect came out at 0.747% in assay [1] and 12% in assay [2].
`CCc1noc(CN(C)Cc2ccc(N3CCCCC3)cc2)n1`: the Percent Effect in assay [1] was -2.17%; in assay [2] it was -19.3%.
On the same counts, the results for `Cc1nnc([C@@H]2CC[C@@H]3[C@@H](CCN3S(=O)(=O)c3cccnc3)O2)o1` are 7.29% and 8.32%.
In the case of `CN(C)S(=O)(=O)N1CCC(Oc2ccccn2)CC1`, the Percent Effect in assay [1] was 3.02%; in assay [2], 10.6%.
For `CN(C)C(=O)C1CN(Cc2ccccc2)CCN(S(C)(=O)=O)C1` (configuration not stated) the same measures were -2.4% and -6.7%.
`CN1CCCC[C@@H]2[C@H]1[C@@H](c1ccccc1)CCN2C(=O)c1cnccn1`: the Percent Effect is 0.342% in assay [1] and -18.3% in assay [2].
On the same counts, the results for `CCC(C)NC(=O)NCCCn1nc2ccccn2c1=O` (configuration not stated) are 1.23% and 22.8%.
On the same counts, the results for `CCc1nccn1C1CCCN(C(=O)c2cc3nc(C)ccc3o2)C1` (configuration not stated) are -2.42% and 20.3%.
For `O=C(Cc1ccc2c(c1)OCCO2)NC1CCCC1` the same measures were -0.698% and 3.29%.
For the molecule `NCC(c1ccccc1)N1CCc2sccc2C1` (configuration not stated), the Percent Effect is -4.25% in assay [1] and -7.32% in assay [2].
For the molecule `CN(C)CCOCC1CN(C(=O)[C@H]2CCCO2)Cc2ccnn2C1` (some centres not stated), the figures for the Percent Effect in assay [1] and in assay [2] were 0.379% and -15.2%, respectively.
Take `CCC1c2ccsc2CCN1C(=O)NCCNc1ncccn1` (configuration not stated): the Percent Effect was -3.52% in assay [1] and 10.9% in assay [2].
`Cc1cc(CN2CCOC(CN(C)c3cccnn3)C2)no1` (configuration not stated): the Percent Effect in assay [1] is -2.36%; in assay [2] it was 18.5%.
For `O=C(CN1CCc2ccccc21)Nc1ccc(OC(F)F)cc1` the same measures were 0.418% and -7.39%.
On the same counts, the results for `O=C(NC1CCCC1)N1CCCC(c2nccn2Cc2ccncc2)C1` (configuration not stated) are -4.62% and 12.8%.
With `CNC(=O)[C@H]1C[C@@H]2CN(S(=O)(=O)c3ccccc3)C[C@@H]2N1C`, the Percent Effect is -3.51% in assay [1] and -39.6% in assay [2].
For `Cc1c(Br)cccc1C(=O)NC(C)CN1CCCC1=O` (configuration not stated) the same measures were -1.01% and 1.67%.
On the same counts, the results for `OCC1CCCN1c1cc(N2CCN(c3ccccn3)CC2)ncn1` (configuration not stated) are -3.49% and 32.6%.
For `CS(=O)(=O)N1C[C@@H]2CC[C@H](C1)N(Cc1cscn1)C2=O` the same measures were 0.593% and -13.6%.
On to `COc1ncnc2c1CCN(c1cc(C(F)(F)F)ncn1)CC2`, for which the Percent Effect in assay [1] is 3.67%; in assay [2], -1.32%.
On the same counts, the results for `COc1ncc(NC(=O)Nc2cc(C)ccc2OC)cn1` are 1.65% and -28.6%.
Consider `Cc1cccc(C(=O)NCc2ccnc(N(C)C)c2)n1`, for which the Percent Effect in assay [1] was -1.33%; in assay [2] it was -8.62%.
As for `O=C(Cc1csc(-c2ccc(Cl)cc2)n1)NC(C(=O)O)c1ccccc1` (configuration not stated), the Percent Effect in assay [1] was 1.86%; in assay [2], -21.9%.
For `O=C(COc1coc(CN2CCOCC2)cc1=O)c1ccc(Cl)cc1`, the Percent Effect is 4.37% in assay [1] and -57.8% in assay [2].
As for `CN(CCCc1cnn(C)c1)C(=O)C1COc2ccccc2C1` (configuration not stated), the Percent Effect in assay [1] is 11.4%; in assay [2], -16.4%.
Consider `CCC(C)(C)NC(=O)Cn1nc(C)nc1-c1cccc(C)c1`, for which the Percent Effect in assay [1] is 1.4%; in assay [2], 5.46%.
On the same counts, the results for `O=C(CN1CCOC(Cn2cccn2)C1)NCc1cccs1` (configuration not stated) are -1.46% and -9.71%.
Take `Cc1cnn(CC2CCCN2C(=O)c2cc3ccccc3[nH]2)c1` (configuration not stated): the Percent Effect in assay [1] came out at 1.27%; in assay [2] it was 14.6%.
For the molecule `COc1ncccc1C(=O)N1CCCC(c2cc(C)[nH]n2)C1` (configuration not stated), the Percent Effect in assay [1] is -4.25%; in assay [2] it was 5.54%.
For `COc1ccc(CNCc2ccnc(N3CCCCC3)c2)cc1OC` the same measures were -2.15% and -57.5%.
On the same counts, the results for `CCN(CC1CCOC1)C(=O)Nc1ccc(OC)nc1` (configuration not stated) are 4.72% and -156%.
On the same counts, the results for `COc1ccccc1OCCN1CCCC(c2cc(C(N)=O)[nH]n2)C1` (configuration not stated) are 0.0735% and 5.34%.
For the molecule `Cc1nc(CN2CCc3nn(C(C)C)c(=O)cc3C2)oc1C`, the Percent Effect is 7% in assay [1] and 0.318% in assay [2].
For `COc1ccc(CN2CCC(O)CC2)c(OC)c1`, the values for the Percent Effect in assay [1] and in assay [2] were -2.06% and 7.95%, respectively.
For `CCS(=O)(=O)CCNC(=O)c1ccc(-c2ccc(C)cc2)cc1F`, the Percent Effect is 7.76% in assay [1] and -42.5% in assay [2].
As to `CCc1noc(C(C)N(C)CC(=O)Nc2cccc(C)n2)n1` (configuration not stated), the figures for the Percent Effect in assay [1] and in assay [2] were -1.61% and -14.2%, respectively.
For `CN1CCN(C(=O)CC2CCN(CCc3ccccn3)CC2)CC1`, the Percent Effect is -2.94% in assay [1] and 8.24% in assay [2].
With `COc1ccc(-c2ccnc3c2C(=O)CCC3)cc1`, the Percent Effect in assay [1] is -5.43%; in assay [2] it was -32.1%.
As for `CN(C)c1ccc(CC(=O)N[C@@H]2CCNC[C@H]2O)cc1`, the Percent Effect in assay [1] is 3.77%; in assay [2] it was 1.28%.
For `Cc1ccc(OC2(C(=O)O)CCN(C(=O)c3nc(C)oc3C)CC2)cn1` the same measures were -2.19% and 0.158%.
In the case of `CCC(CO)NC(=O)c1ccc2ccc(N(C)CC3CC3)n2c1` (configuration not stated), the figures for the Percent Effect in assay [1] and in assay [2] were -2.57% and -33%, respectively.
`CCn1ncc2c1CCCC2NCc1ccc(OC)c(C)c1` (configuration not stated): the Percent Effect was -4.46% in assay [1] and -11.4% in assay [2].
On to `CC(Cc1ccco1)NC(=O)Nc1ccc(N2CCOCC2)nc1` (configuration not stated), for which the Percent Effect is -3.59% in assay [1] and 15% in assay [2].
For `c1cnnc(N2CCCC2CNCc2cc[nH]n2)c1` (configuration not stated) the same measures were -3.63% and -20%.
With `Cc1ccc(C(CNCc2ccncc2)N2CCOCC2)s1` (configuration not stated), the Percent Effect in assay [1] was 2.18%; in assay [2], -29.8%.
As to `Cc1ccc(N(C)C2CCN(C(=O)CCc3ccco3)CC2)nn1`, the Percent Effect was 2.42% in assay [1] and -5.22% in assay [2].
In the case of `CN(C)C[C@H]1OC[C@@H]2CCN(C(=O)c3ccco3)C[C@@H]21`, the Percent Effect in assay [1] is -2.13%; in assay [2], -9.03%.
On the same counts, the results for `COc1ccc(C(=O)NS(=O)(=O)c2ccc(C#N)cc2C(F)(F)F)cc1` are -0.26% and 8.91%.
Regarding `Cc1ccc(C(=O)NCCS(C)(=O)=O)c(=O)[nH]1`, the results for the Percent Effect in assay [1] and in assay [2] were -3.5% and -4.7%, respectively.
For the molecule `Cc1nc(C)n(CC2CCCN(Cc3nc(C4CC4)no3)C2)n1` (configuration not stated), the Percent Effect in assay [1] was found to be 4.92%; in assay [2], 7.13%.
Turning to `COc1cccc2c1OCC(CNC(=O)CNC(N)=O)C2` (configuration not stated), the Percent Effect amounted to 4.22% in assay [1] and 11.9% in assay [2].
